Source: ChEMBL document CHEMBL4888484, “Replenishing the malaria drug discovery pipeline: Screening and hit evaluation of the MMV Hit Generation Library 1 (HGL1) against asexual blood stage Plasmodium falciparum ,using a nano luciferase reporter read-out” (2022)
Screen size: about 4,800 compounds; about 410 (8.5%) showed an effect of 50% or more. Many of the other results were omitted from the sample, so strong results are more common in it than they were.

The molecules below were run on Plasmodium falciparum (assay: Confirmatory screen in NF54 pLDH assay, in single point, at 2uM, 72h). Conditions: timepoint 72 hour.
Format: functional, Erythrocyte

| SMILES | % Inhibition |
| --- | --- |
| CCc1ccc(NC(=O)Cn2c(=O)ncc3cc(S(=O)(=O)N4CCCC[C@@H]4C)ccc32)cc1 | 11% |
| CC(C)[C@@H]1CC[C@H](C)C[C@H]1OC(=O)Cn1cc(-c2ccc(Cl)cc2)[n+]2c1CCC2 | 75% |
| CCN(CC(=O)Nc1ccc2c(c1)OCCO2)C(=O)CCc1c(C)noc1Cl | 5% |
| CCNC(=O)c1nc(-c2ccncc2)cs1 | -16% |
| CC1CCC(c2noc([C@H]3CCO[C@@H]3c3cncc(Br)c3)n2)CC1 (stereo partly drawn) | 59% |
| CC1CC(C)CN(C(=O)c2cc(NC(=O)c3ccccc3)n(C)n2)C1 (stereo not drawn) | -14% |
| COc1ccccc1CN1COc2cc3c(cc2C1)OCO3 | 52% |
| COc1ccc(CCNC(=O)c2cc3c(=O)[nH]c(C)cn3n2)cc1OC | 8% |
| O[C@](C#CCN1CCOCC1)(c1ccccc1)C1CC1 | 14% |
| COc1cccc(CNCCCN2CCOCC2)c1OCc1ccc(Cl)cc1Cl | 12% |
| CCOc1cc(-c2cc(-c3ccccc3O)nc3ccc4ccccc4c23)cc(Br)c1O | 92% |
| COCc1cc(F)ccc1NC(=O)NC1CCN(c2cc(C)nc(C)n2)CC1 | 5% |
| O=S(=O)(c1ccccc1)N1CCN(S(=O)(=O)c2ccc(Cl)cc2)C1 | 11% |
| C[C@H]1Cc2cc(C(=O)NCc3nc(C(F)(F)F)n[nH]3)ccc2O1 | 10% |
| Cc1noc(CCNC(=O)N2CCCCC[C@H]2c2ccc(C)o2)n1 | -1% |
| Cc1nnc(N2CC[C@H](c3nnc[nH]3)C2)s1 | 4% |
| COc1ccc(-n2nc(C)c(Cc3ccc(Cl)cc3)c2O)cc1 | 12% |
| CCCn1nc(-n2cnnc2)c(NS(=O)(=O)c2ccc(Br)cc2)c1C | 11% |
| COC(=O)C1=C(C(=O)OC)SC(=C2C(=S)C(C)(C)N(C(=O)COc3ccc4ccccc4c3)c3ccccc32)S1 | 7% |
| CNc1nc(C)cc(C(=O)Nc2ccc(Cl)cc2NC(C)=O)n1 | 5% |
| CCOc1ccc(CN2CC[C@H](Nc3ncccn3)[C@@H](O)C2)cc1Cl | -18% |
| CCc1ccsc1CN=C(N)NC1CCCCC1 | -9% |
| COc1ccc(NC(=O)[C@@H]2COCC(=O)N2Cc2ccc(C)cc2)cc1 | 7% |
| COc1cc(CNC2CCCCC2)cc(Br)c1OCc1ccccc1Cl | 8% |
| O=C(NC1CCCC1)N1CCN(S(=O)(=O)c2cccc(F)c2)CC1 | 2% |
| O=C(Cn1cccn1)Nc1cccc(S(=O)(=O)N2CCCC2)c1 | -8% |

| SMILES | % Inhibition |
| --- | --- |
| CCOc1cc(CNCCN2CCOCC2)cc(Cl)c1OCc1ccccc1 | 9% |
| COc1ccc(-c2cc(C(F)(F)F)nc(-n3nc(-c4cccc(OC)c4)c(Cl)c3-c3cccc(OC)c3)n2)cc1 | 92% |
| CCn1cnc2c(N3CCC[C@H](c4ccncc4)C3)ncnc21 | 77% |
| CO/C(=N/C(=O)c1cccc(OC)c1)N[C@H]1CCCc2ccccc21 | -9% |
| O=C(Nc1nncs1)NC(C1CC1)C1CC1 | 5% |
| Cc1ccc(CN2CCS(=O)(=O)CC2)o1 | -13% |
| Cc1ccc(S(=O)(=O)Nc2cccc(-c3csc(C)n3)c2)cc1 | 10% |
| O=C1Nc2ccc(Br)cc2C1=O | 13% |
| Oc1csc(Cc2nc(C(F)(F)F)cs2)n1 | -4% |
| COc1ccc(OCc2nc3cc4c(cc3cc2C(=O)O)OCO4)cc1 | 5% |
| Cc1cc(S(=O)(=O)NC[C@H]2CCCCN2)sc1C | -6% |
| O=c1[nH]c(=O)n(S(=O)(=O)c2ccccc2)cc1F | 87% |
| Cc1noc(C)c1CNc1cc(S(=O)(=O)N2CCCCC2)ccc1Oc1ccccc1 | 14% |
| COc1cc([C@@H]2C=C(c3ccc(Cl)cc3)Nc3ncnn32)ccc1OCc1ccc(Cl)cc1 | 4% |
| CCn1c(=O)c(N2CCN(C(=O)Nc3ccc(OC)cc3OC)CC2)nc2cccnc21 | -17% |
| O=C1CCN(C(=O)COc2ccc(-c3ccccc3)cc2Cl)CCN1 | -12% |
| Cc1nn(C)c(N)c1C(=O)N(C1CCC1)C1CCC1 | -16% |
| CN(CCCNC(=O)C(=O)Nc1ccn(C)n1)c1cccc(F)c1 | 10% |
| CC(C(=O)Nc1ncccn1)N1CCCC1Cn1cccn1 (stereo not drawn) | -8% |
| Cc1ccc(Cl)cc1N1CCN(C(=O)c2ccc3noc(-c4ccc(F)cc4)c3c2)CC1 | -13% |
| Cc1ccc(N2C(=O)C[C@]3(CC3(c3ccccc3)c3ccccc3)C2=O)cc1 | 6% |
| COc1ccc2c(c1)CCN2S(=O)(=O)c1ccc2c(c1)OCCO2 | -4% |
| O=S(=O)(Nc1nncs1)c1cccs1 | -10% |
| Cc1c(C)c2ccc(NC(=O)c3cc4ccccc4o3)cc2[nH]c1=O | 78% |
| Cc1ccc(C(=O)NCCn2cnc3ccccc3c2=O)cn1 | -7% |
| COc1cc(F)c(NCc2csc(C3CC3)n2)cc1OC | -21% |

| SMILES | % Inhibition |
| --- | --- |
| Cc1cc(CNC(=O)c2csc(=O)[nH]2)n(C)n1 | 12% |
| COc1cc(CNCCN2CCOCC2)ccc1OCc1cccc(C)c1 | 7% |
| Cc1ccc(CCC(=O)N2CC[C@H](C)S(=O)(=O)CC2)s1 | 9% |
| O=C1CCc2cc(N[C@@H](C(=O)N3CCCC3)c3ccccc3)ccc2N1 | 5% |
| CCCN(CC(=O)O)S(=O)(=O)c1cccc(C)c1Br | -23% |
| O=C(CN1CCN(Cc2ccc(F)cc2)C1=O)NC1CCCCCCC1 | 0% |
| Cc1ccc(S(=O)(=O)N2CC(C)N(C(=O)N3CCOCC3)C2C)cc1 (stereo not drawn) | 14% |
| Cc1ccc(S(=O)(=O)Nc2c(S(=O)(=O)c3ccc(C)cc3)c3nc4ccccc4nc3n2C[C@H]2CCCO2)cc1 | 8% |
| O=C(Cn1c(=O)n(-c2cc(F)cc(F)c2)c(=O)c2sccc21)NCc1ccc(F)cc1F | -2% |
| Cc1cccc(CNc2cc([C@H]3C[C@@H](N)C3)nc(N3CCCC3)n2)c1 | 14% |
| COc1ccc2cc3n(c2c1)C[C@](C(=O)NC1CCCCCC1)(c1ccccc1)N(Cc1ccccc1F)C3=O | -26% |
| C=CCN(CC=C)S(=O)(=O)c1ccc(S(=O)(=O)NC)cc1 | -10% |
| COc1cccc([C@H]2CC(=O)Nc3c2cnn3C)c1 | -11% |
| Fc1ccc(C2=C[C@@H](c3ccc(Cl)cc3)N3N=C(c4ccc(Cl)cc4)NC3=N2)cc1 | 97% |
| CN(C)c1cccc(C(=O)N2CCN(c3ncc(F)cn3)C(=O)C2)c1 | 10% |
| CN(CCN)c1ccc(Br)cc1C#N | 9% |
| COC(=O)C1C2CCC(C2)C1NC(=O)c1ccncc1 (stereo not drawn) | 2% |
| COc1ccc2c(O)cc(-c3ccccc3)nc2c1 | 1% |
| Oc1ccc2ncccc2c1[C@@H](Nc1ccccn1)c1cccc(Br)c1 | 77% |
| CCC1C(C(=O)NCCN(C)CCOC)CCN1C(=O)OC(C)(C)C (stereo not drawn) | 1% |
| CCOC(=O)c1ncn(C2CCN(C(=O)c3cccc(Cn4ccnc4)c3)CC2)c1N | 5% |
| C[C@H](NS(C)(=O)=O)C(=O)NC(C)(C)Cc1ccccc1Cl | 2% |
| Cc1ccc(CN(C)C2CCCCC2)o1 | -12% |
| CCOc1cc(CNCCCn2ccnc2)ccc1OCc1ccccc1 | 23% |
| COC1(CNC(=O)C[C@H](O)c2ccccc2)CCC1 | -2% |
| Clc1ccc(-c2noc(CN(Cc3cccs3)Cc3cccs3)n2)cc1 | 6% |

| SMILES | % Inhibition |
| --- | --- |
| CC1CCN(Cc2ccc(CNCc3c[nH]nc3-c3ccc(F)cc3)cc2)CC1 | 50% |
| COc1ccc(F)cc1S(=O)(=O)N1CCc2noc(N)c2C1 | 63% |
| Cc1ncccc1C(=O)NCCc1csc(-c2ccccc2)n1 | -19% |
| COc1ccc(NS(=O)(=O)c2ccc(NC(=O)CN(c3ccc(F)cc3)S(C)(=O)=O)cc2)cc1 | 12% |
| CCCn1ccnc1-c1cn(Cc2cc3ccccc3[nH]2)nn1 | 54% |
| CCN(C)C1(CNC(=O)c2ccc(-c3cc(F)ccc3O)cc2)CCCC1 | 11% |
| CCN1C(=O)[C@]2(NC3(CCCCC3)C(=O)N2CC)c2ccccc21 | -11% |
| CCn1c(=O)c(N2CCC[C@H](C(=O)NCc3ccccc3OC)C2)nc2cccnc21 | -3% |
| COC(=O)[C@H](C)N(C(=O)CO)c1c(C)cccc1C | 10% |
| COc1ccc(-c2cc3n(n2)C[C@@](C)(C(=O)NCc2ccccc2)N(Cc2ccc4c(c2)OCO4)C3=O)cc1 | 39% |
| O=S(=O)(N[C@H]1CCc2nnc(-c3ccc(F)cc3)n2C1)c1cccnc1 | 13% |
| CC[C@H](O)CCNC(=O)Nc1ncc(CC(C)C)s1 | 2% |
| Cc1ccccc1C(=O)N(Cc1cccc(F)c1)c1ccc(CC(=O)NCCN2CCCCC2)cc1 | 39% |
| Cc1cc2c(cc1C)N(CC(=O)Nc1ccc(C(F)(F)F)cc1)C(=O)CC(c1cccs1)=N2 | -23% |
| N#CC1(O)C(C2COC3(CCCCC3)O2)OC2OC3(CCCCC3)OC21 (stereo not drawn) | 10% |
| COc1ccccc1Cc1nnc2n1CCCC2 | 8% |
| N#Cc1ccc(NC(=O)[C@](F)(OC(F)(F)C(F)(F)C(F)(F)F)C(F)(F)F)cc1 | -2% |
| O=c1cc(-c2ccccc2)n(S(=O)(=O)c2ccccc2)o1 | -7% |
| CCn1c(-c2cc(NC(=O)c3ccc4c(c3)OCO4)[nH]n2)cc2ccc(OC)cc21 | 4% |
| COc1cc(NC(=O)c2cc(-c3cccc4ccccc34)[nH]n2)cc(OC)c1OC | 10% |
| O=C(Nc1ccccc1)C1=NN(CC(=O)N2CCCCC2)C(=O)CC1 | -1% |
| Cc1n[nH]cc1Nc1ccnc(C(C)(C)C)n1 | 7% |
| O=C(O)c1ccc(N(C(=O)c2ccc3c(c2)OCO3)C(=O)c2ccc3c(c2)OCO3)cc1O | 15% |
| CCOC(=O)[C@@H](NC(=O)Nc1ccccc1C(F)(F)F)C(F)(F)F | 11% |
| CCc1nnc2c(S(=O)(=O)Nc3cc(F)cc(F)c3)cccn12 | 9% |
